In general, AC50 refers to the concentration giving half of the maximal activity seen.

Here are results for three compounds from PubChem BioAssay (EPA / NIEHS).

Calls of active or inactive are those of the source. How the source made its calls: active means hit-call score of the fitted dose curve at least 0.9, where 1 is the maximum; inactive means score below 0.9.

Holding throughout (settings): mRNA level, 48 h; actives raise or lower the signal
Read-out in assay [1]: Cytochrome P450 (CYP2B6), CYP2B6 (gene 1555)
The experiment in a line: LTEA_HepaRG_CYP2B6: Life Technologies and Expression Analysis (LTEA) Assay for Cytochrome P450 (CYP2B6) using HepaRG (AID 2283481). The procedure, abridged: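 Using 48 h treatment of HepaRG cells in serum-free induction medium, concentrations spanned half-log steps from 100 uM in 0.5% DMSO vehicle. CYP2B6 mRNA induction or loss is scored by qRT-PCR against DMSO.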

Read-out in assay [2]: Cytochrome P450 2C19 (Homo sapiens) (UniProt P33261)
The experiment in a line: LTEA_HepaRG_CYP2C19: Life Technologies and Expression Analysis (LTEA) Assay for CYP2C19 using HepaRG (AID 2283482). The procedure, abridged:
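Human HepaRG liver cells received test chemicals for 48 h (highest 100 uM, half-log dilutions in 0.5% DMSO). CYP2C19 mRNA induction or loss is read by multiplexed qRT-PCR and fitted in both directions versus vehicle.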

Read-out in the next assay: CYP2C8 (gene 1558)
Briefly: LTEA_HepaRG_CYP2C8: Life Technologies and Expression Analysis (LTEA) Assay for CYP2C8 using HepaRG (AID 2283483). The procedure, abridged:
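CYP2C8 expression measured by TaqMan qRT-PCR and normalized to three housekeeping genes. HepaRG cultures were treated for 48 h with an eight-point half-log series topping at 100 uM, vehicle 0.5% DMSO, duplicates; fitted both directions against DMSO.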

Read-out in another assay: CYP2C9 (gene 1559)
Briefly: LTEA_HepaRG_CYP2C9: Life Technologies and Expression Analysis (LTEA) Assay for CYP2C9 using HepaRG (AID 2283484). The method, boiled down: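 CYP2C9 transcript level, quantified by TaqMan qRT-PCR against three housekeeping genes, was fitted bidirectionally relative to 0.5% DMSO. HepaRG cultures were treated 48 h, in duplicate, at eight half-log concentrations topping at 100 uM.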

Read-out in a further assay: CYP2E1 (gene 1571)
Briefly: LTEA_HepaRG_CYP2E1: Life Technologies and Expression Analysis (LTEA) Assay for CYP2E1 using HepaRG (AID 2283485). The method, boiled down:
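Assay uses 48 h exposure of HepaRG hepatic cells, eight concentrations to 100 uM. Expression of CYP2E1 is quantified by TaqMan qRT-PCR with ACTB, GAPDH and POLR2A normalization; curves fitted in both directions relative to vehicle.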

Read-out in another assay: CYP4A11 (gene 1579)
Briefly: LTEA_HepaRG_CYP4A11: Life Technologies and Expression Analysis (LTEA) Assay for CYP4A11 using HepaRG (AID 2283486). The method, boiled down:
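Readout is CYP4A11 mRNA induction or suppression (qRT-PCR, ACTB/GAPDH/POLR2A normalization) in human HepaRG cells after 48 h chemical treatment, concentrations to 100 uM in 0.5% DMSO, fitted bidirectionally against vehicle.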

Read-out in assay [3]: Cytochrome P450 3A4 (Homo sapiens) (UniProt P08684)
The experiment in a line: LTEA_HepaRG_CYP3A4: Life Technologies and Expression Analysis (LTEA) Assay for CYP3A4 using HepaRG (AID 2283487). The procedure, abridged: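 Differentiated HepaRG cells in serum-free induction medium exposed in duplicate for 48 h to 8 half-log concentrations up to 100 uM in 0.5% DMSO. CYP3A4 mRNA measured by qRT-PCR normalized to ACTB, GAPDH and POLR2A; bidirectional fit versus DMSO.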

Read-out in assay [4]: DNA damage-inducible transcript 3 (DDIT3), DDIT3 (gene 1649)
Briefly: LTEA_HepaRG_DDIT3: Life Technologies and Expression Analysis (LTEA) Assay for DNA damage-inducible transcript 3 (DDIT3) using HepaRG (AID 2283488). The method, boiled down: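 Eight-point concentration-response (100 uM highest, half-log dilutions) in HepaRG, 48 h, duplicate wells. Endpoint: qRT-PCR mRNA, normalized (ACTB, GAPDH, POLR2A), bidirectional fitting with DMSO as baseline.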

Read-out in assay [5]: Pro-epidermal growth factor (Homo sapiens) (UniProt P01133)
The experiment in a line: LTEA_HepaRG_EGF: Life Technologies and Expression Analysis (LTEA) Assay for Epidermal growth factor (EGF) using HepaRG (AID 2283489). The procedure, abridged:
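EGF expression changes in human HepaRG cells are scored by bidirectional fitting relative to 0.5% DMSO controls. Chemicals are tested at eight half-log concentrations up to 100 uM for 48 h in serum-free induction medium.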

Read-out in assay [6]: Early growth response protein 1 (EGR1) transcription factor, EGR1 (gene 1958)
The experiment in a line: LTEA_HepaRG_EGR1: Life Technologies and Expression Analysis (LTEA) Assay for Early growth response protein 1 (EGR1) transcription factor using HepaRG (AID 2283490). The method, boiled down: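 EGR1 transcript levels quantified by qRT-PCR (Fluidigm arrays) against three housekeeping genes after 48 h chemical exposure of HepaRG cells. Eight-point half-log series topping at 100 uM, 0.5% DMSO vehicle, analyzed for gain or loss.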

Read-out in assay [7]: Cytochrome P450 3A7 (Homo sapiens) (UniProt P24462)
The experiment in a line: LTEA_HepaRG_CYP3A7: Life Technologies and Expression Analysis (LTEA) Assay for CYP3A7 using HepaRG (AID 2283492). The method, boiled down: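 Cells were thawed, plated, cultured 48 h, then treated for a further 48 h with chemicals (eight-point half-log series from 100 uM, 0.5% DMSO). RNA was isolated and CYP3A7 expression quantified by qRT-PCR normalised to ACTB, GAPDH and POLR2A.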

Read-out in a further assay: CYP3A5 (gene 1577)
Briefly: LTEA_HepaRG_CYP3A5: Life Technologies and Expression Analysis (LTEA) Assay for CYP3A5 using HepaRG (AID 2283493). The procedure, abridged:
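Readout was CYP3A5 mRNA by qRT-PCR. HepaRG cultures were exposed for 48 h in serum-free induction medium to chemicals at up to 100 uM, and responses were fitted in both directions relative to DMSO vehicle.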

Read-out in assay [8]: Fatty Acid-Binding Protein 1 (FABP1), FABP1 (gene 2168)
Briefly: LTEA_HepaRG_FABP1: Life Technologies and Expression Analysis (LTEA) Assay for Fatty Acid-Binding Protein 1 (FABP1) using HepaRG (AID 2283494). The procedure, abridged: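 FABP1 expression by TaqMan qRT-PCR, normalised to three housekeeping genes, in HepaRG cells after 48 h chemical treatment. Eight-point half-log series topping at 100 uM in 0.5% DMSO, duplicates; gain or loss fitted relative to vehicle.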

Read-out in assay [9]: Cytochrome P450 4A22 (Homo sapiens) (UniProt Q5TCH4)
Briefly: LTEA_HepaRG_CYP4A22: Life Technologies and Expression Analysis (LTEA) Assay for Cytochrome P450 4A22 (CYP4A22) using HepaRG (AID 2283495). The procedure, abridged: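 Cryopreserved HepaRG cells, plated and cultured 48 h, then switched to serum-free induction medium and treated 48 h (duplicates, up to 100 uM, half-log steps, 0.5% DMSO). Expression change of CYP4A22 was fitted bidirectionally against vehicle.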

Read-out in assay [10]: Cytochrome P450 7A1 (Homo sapiens) (UniProt P22680)
Briefly: LTEA_HepaRG_CYP7A1: Life Technologies and Expression Analysis (LTEA) Assay for Cytochrome P450 7A1 (CYP7A1) using HepaRG (AID 2283496). The procedure, abridged:
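Using 0.5% DMSO as vehicle and baseline, chemicals were tested in duplicate over an 8-point range from 100 uM on HepaRG cells for 48 h; qRT-PCR signals were normalised to ACTB, GAPDH and POLR2A.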

Read-out in assay [11]: Glutathione S-Transferase (GSTA2), GSTA2 (gene 2939)
The experiment in a line: LTEA_HepaRG_GSTA2: Life Technologies and Expression Analysis (LTEA) Assay for Glutathione S-Transferase (GSTA2) using HepaRG (AID 2283497). The procedure, abridged: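 GSTA2 transcript levels came from Fluidigm TaqMan qRT-PCR normalized to three housekeeping genes, fitted in both directions against DMSO. HepaRG cultures received chemicals for 48 h in serum-free induction medium (0.5% DMSO), 8 half-log concentrations up to 100 uM, duplicate.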

Read-out in assay [12]: Glutamate-cysteine ligase catalytic (GCLC), GCLC (gene 2729)
The experiment in a line: LTEA_HepaRG_GCLC: Life Technologies and Expression Analysis (LTEA) Assay for Glutamate-cysteine ligase catalytic (GCLC) using HepaRG (AID 2283498). The method, boiled down: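 Expression by TaqMan qRT-PCR, normalized to three housekeeping genes (ACTB, GAPDH, POLR2A), with up- or down-regulation fitted against DMSO. HepaRG cells dosed in duplicate for 48 h with 8 half-log concentrations up to 100 uM, vehicle 0.5% DMSO.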

Read-out in assay [13]: growth arrest and DNA damage 45 (GADD45G), GADD45G (gene 10912)
Briefly: LTEA_HepaRG_GADD45G: Life Technologies and Expression Analysis (LTEA) Assay for growth arrest and DNA damage 45 (GADD45G) using HepaRG (AID 2283499). The procedure, abridged:
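Human hepatic HepaRG line treated 48 h with chemicals (eight concentrations, half-log steps from 100 uM); transcript induction or repression of GADD45G scored by qRT-PCR versus DMSO vehicle.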

Read-out in assay [14]: Glutamate-cysteine ligase regulatory (GCLM), GCLM (gene 2730)
The experiment in a line: LTEA_HepaRG_GCLM: Life Technologies and Expression Analysis (LTEA) Assay for Glutamate-cysteine ligase regulatory (GCLM) using HepaRG (AID 2283500). The procedure, abridged: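 In this multiplexed HepaRG gene-expression assay, GCLM mRNA change after 48 h treatment (8 concentrations, max 100 uM) was scored against DMSO by bidirectional curve fitting.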

Cytochrome P450 3A7 (Homo sapiens), sequence (P24462 whole entry, looked up): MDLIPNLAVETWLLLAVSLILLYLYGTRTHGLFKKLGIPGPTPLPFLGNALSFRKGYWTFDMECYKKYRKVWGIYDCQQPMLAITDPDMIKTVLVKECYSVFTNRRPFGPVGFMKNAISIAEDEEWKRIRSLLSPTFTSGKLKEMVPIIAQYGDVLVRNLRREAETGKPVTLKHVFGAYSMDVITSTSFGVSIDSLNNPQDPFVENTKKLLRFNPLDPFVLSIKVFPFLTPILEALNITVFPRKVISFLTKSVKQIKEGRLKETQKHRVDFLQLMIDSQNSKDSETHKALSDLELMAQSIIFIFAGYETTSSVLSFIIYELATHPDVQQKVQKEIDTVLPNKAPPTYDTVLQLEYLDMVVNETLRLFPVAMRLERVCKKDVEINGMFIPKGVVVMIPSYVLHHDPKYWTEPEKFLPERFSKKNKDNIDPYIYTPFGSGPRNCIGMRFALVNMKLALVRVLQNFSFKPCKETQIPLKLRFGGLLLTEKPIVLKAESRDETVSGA
Cytochrome P450 3A4 (Homo sapiens), sequence (P08684 whole entry, looked up): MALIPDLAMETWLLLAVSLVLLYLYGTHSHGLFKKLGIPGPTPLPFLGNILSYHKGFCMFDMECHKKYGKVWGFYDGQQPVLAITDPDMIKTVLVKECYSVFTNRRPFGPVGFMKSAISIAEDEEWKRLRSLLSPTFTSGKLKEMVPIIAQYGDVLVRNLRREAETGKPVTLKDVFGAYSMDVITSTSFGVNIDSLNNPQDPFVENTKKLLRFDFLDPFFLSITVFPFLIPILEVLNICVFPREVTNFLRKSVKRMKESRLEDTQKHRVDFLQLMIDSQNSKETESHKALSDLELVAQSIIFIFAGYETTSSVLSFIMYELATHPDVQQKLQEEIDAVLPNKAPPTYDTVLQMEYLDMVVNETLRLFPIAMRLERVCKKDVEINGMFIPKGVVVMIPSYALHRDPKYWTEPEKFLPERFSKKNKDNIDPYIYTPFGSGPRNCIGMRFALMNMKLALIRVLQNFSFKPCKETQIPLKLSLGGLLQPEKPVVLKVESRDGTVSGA
Cytochrome P450 2C19 (Homo sapiens), sequence (P33261 whole entry, looked up): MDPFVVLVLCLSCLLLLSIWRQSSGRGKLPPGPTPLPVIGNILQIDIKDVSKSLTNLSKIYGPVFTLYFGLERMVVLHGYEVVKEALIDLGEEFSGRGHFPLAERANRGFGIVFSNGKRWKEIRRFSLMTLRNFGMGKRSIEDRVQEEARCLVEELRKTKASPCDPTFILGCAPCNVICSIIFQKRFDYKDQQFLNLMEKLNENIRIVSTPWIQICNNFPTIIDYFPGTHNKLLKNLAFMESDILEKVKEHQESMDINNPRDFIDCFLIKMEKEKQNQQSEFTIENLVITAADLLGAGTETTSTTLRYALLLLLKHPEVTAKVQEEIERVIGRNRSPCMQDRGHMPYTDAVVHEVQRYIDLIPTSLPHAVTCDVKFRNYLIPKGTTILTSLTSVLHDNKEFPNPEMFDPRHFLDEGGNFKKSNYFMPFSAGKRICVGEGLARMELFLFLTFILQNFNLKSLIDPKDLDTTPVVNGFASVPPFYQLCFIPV

Regarding `ClC1=C(Cl)C2(Cl)C3C(Cl)C=CC3C1(Cl)C2(Cl)Cl` (configuration not stated), the AC50 in [1] was 0.67 µM (active); in assay [2], 2.22 µM (active); with CYP2E1 (gene 1571), 7.54 µM (active); in the assay with CYP4A11 (gene 1579), 16.1 µM (active); in [3], 0.927 µM (active); in [8] it was 15.9 µM (active). Also, the AC50 in [9] was 13.1 µM (active); in assay [10], 13.8 µM (active); in assay [14] it was 32.1 µM (active). The result (with CYP2C8 (gene 1558); with CYP2C9 (gene 1559); in [4]; in assay [5]; in assay [6]; in [7]) was inactive. The compound was classed as inactive (with CYP3A5 (gene 1577); in assay [11]; in assay [12]; in [13]).

Turning to `C=CCc1ccc2c(c1)OCO2`, the AC50 in assay [1] was 18.4 µM (active). The call (in assay [2]; in the assay with CYP2C8 (gene 1558); with CYP2C9 (gene 1559); in the assay with CYP2E1 (gene 1571); with CYP4A11 (gene 1579); in assay [3]) was inactive. The compound was classed as inactive (in assay [4]; in assay [5]; in assay [6]; in assay [7]; with CYP3A5 (gene 1577); in [8]). Further, the compound was classed as inactive in assay [9], in [10], in assay [11], in assay [12], in assay [13] and in assay [14].

`Oc1ccc2ccc3cccc4ccc1c2c34`: the outcome (in assay [1]; in assay [2]; with CYP2C8 (gene 1558); with CYP2C9 (gene 1559); in the assay with CYP4A11 (gene 1579); in assay [3]) was inactive. In addition, the result (in [4]; in assay [5]; in assay [6]; in [7]; with CYP3A5 (gene 1577); in [8]) was inactive. For the same compound, the compound was classed as inactive in assay [9], in [11], in assay [12], in assay [13] and in assay [14]. For the same compound, the AC50 (with CYP2E1 (gene 1571); in assay [10]) was 50 µM (active) in each case.
